From PubChem BioAssay (EPA / NIEHS) come the findings set out here.

Records with an inconclusive call do not appear. Active and inactive are the calls of the source. How the source made its calls, unless noted: active means hit-call score of the fitted dose curve at least 0.9, where 1 is the maximum; inactive means score below 0.9.

The nature of assay [1]: ATG_PBREM_CIS: Attagene CIS-FACTORIAL HepG2 Assay for human Phenobarbital-responsive Enhancer Module (PBREM) (AID 2282955). Conditions: HepG2 PBREM cis-reporter, Attagene multiplexed transcription; actives raise or lower the signal. In outline:
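HepG2 cells transiently transfected with multiple cis-regulated reporter units measure endogenous transcription factor activity; 24 h compound exposure. Reporter mRNA quantified by RT-PCR, fluorescent labelling, HpaI digestion and capillary electrophoresis; bidirectional fit versus DMSO.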

The target in assay [2] is Paired box protein Pax-6 (Homo sapiens) (UniProt P26367). In words: ATG_Pax6_CIS: Attagene CIS-FACTORIAL HepG2 Assay for human Paired Box 6 (PAX6) (AID 2282956). Conditions: HepG2 CIS-FACTORIAL PAX6 reporter transcription, RNA readout; actives raise or lower the signal. An outline of the steps:
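HepG2 cells transiently transfected with cis-promoter-driven multiplexed reporter units sensing endogenous transcription factor activity; 24 h chemical exposure. Reporter mRNA quantified by RT-PCR, 6-FAM labelling, HpaI digestion and capillary electrophoresis; bidirectional fit versus DMSO baseline.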

Assay [3] in a line: ATG_PXRE_CIS: Attagene CIS-FACTORIAL HepG2 Assay for human Pregnane X Receptor Element (PXRE) (AID 2282957). Conditions: HepG2 Attagene CIS-FACTORIAL PXRE reporter, mRNA; actives raise or lower the signal. In outline: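 Transfect HepG2 with MRTUs (cis promoter elements); dose chemical, incubate 24 h; isolate RNA, RT with oligo(dT), PCR, 6-FAM label, HpaI cut, CE. Gain/loss fit vs DMSO.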

Assay [4] is described as follows: ATG_PPRE_CIS: Attagene CIS-FACTORIAL HepG2 Assay for human Peroxisome Proliferator-activated Response Element (PPRE) (AID 2282958). Conditions: HepG2 PPRE cis-element reporter, Attagene transcription factor profiling; actives raise or lower the signal. In outline: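 HepG2 cells are transiently transfected with multiplexed cis-promoter reporter units to report endogenous PPAR activity. After 24 h dosing, reporter mRNA is read by RT-PCR and capillary electrophoresis. Fitting is bidirectional against DMSO.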

The nature of assay [5]: ATG_RORE_CIS: Attagene CIS-FACTORIAL HepG2 Assay for human RAR-related Orphan Receptor Element (RORE) (AID 2282959). Particulars: HepG2 Attagene cis-factorial RORE reporter, mRNA; actives raise or lower the signal. An outline of the steps: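 HepG2 cells carrying transiently transfected cis-regulated reporter units; RORE-driven reporter mRNA quantified 24 h post-dosing by RT-PCR, 6-FAM primer extension, HpaI digestion and capillary electrophoresis. Bidirectional fit versus DMSO.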

Assay [6] addresses Transcription factor Sp1 (Homo sapiens) (UniProt P08047). In words: ATG_Sp1_CIS: Attagene CIS-FACTORIAL HepG2 Assay for human Specificity Protein 1 (Sp1) (AID 2282961). Particulars: HepG2 Sp1 cis-reporter transcription, actives raise or lower the signal. In outline:
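HepG2 cells transiently transfected with multiplexed cis-regulated reporter constructs, chemical exposure 24 h. Reporter mRNA quantified by RT-PCR with capillary electrophoresis; bidirectional fit relative to DMSO.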

The nature of assay [7]: ATG_SREBP_CIS: Attagene CIS-FACTORIAL HepG2 Assay for human Sterol Regulatory Element Binding (SREBP) (AID 2282962). Conditions: HepG2 Attagene cis-factorial SREBP reporter, mRNA; actives raise or lower the signal. In outline: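 HepG2 cells transiently transfected with multiplexed cis-promoter reporter units sensing endogenous transcription factors; reporter mRNA measured 24 h after dosing by RT-PCR, 6-FAM labeling, HpaI digestion and capillary electrophoresis. Bidirectional fit versus DMSO.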

In assay [8] the target is Signal transducer and activator of transcription 3 (Homo sapiens) (UniProt P40763). In words: ATG_STAT3_CIS: Attagene CIS-FACTORIAL HepG2 Assay for human Signal Transducer and Activator of Transcription 3 (STAT3) (AID 2282963). Particulars: HepG2, Attagene cis-factorial STAT3 reporter transcription; actives raise or lower the signal. An outline of the steps: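 Endogenous STAT3-responsive cis-element activity was read in transiently transfected HepG2 cells after 24 h treatment. Reporter transcripts were quantified via RT-PCR and capillary electrophoresis, with DMSO as negative control and bidirectional curve fitting.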

A short description of assay [9]: ATG_TA_CIS: Attagene CIS-FACTORIAL HepG2 Assay for human TA Basal Promoter (AID 2282964). Conditions: HepG2 Attagene CIS-factorial TA basal promoter reporter; actives raise or lower the signal. An outline of the steps:
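Fluorescence from labelled RT-PCR reporter fragments, separated by capillary electrophoresis, gives the signal. Cells: HepG2 transiently carrying multiple reporter units, 24 h chemical dosing. Gain or loss relative to DMSO.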

The nature of assay [10]: ATG_TCF_b_cat_CIS: Attagene CIS-FACTORIAL HepG2 Assay for human T-Cell-Factor with beta-catenin (TCF/b-cat) (AID 2282965). Conditions: HepG2 TCF/beta-catenin cis-reporter transcription, actives raise or lower the signal. An outline of the steps: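 Endogenous TCF/LEF activity read as reporter transcript level via RT-PCR and capillary electrophoresis fluorescence in transfected HepG2, 24 h exposure; gain or loss of signal fitted against DMSO controls.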

Assay [11] can be described thus: ATG_TAL_CIS: Attagene CIS-FACTORIAL HepG2 Assay for human TAL Basal Promoter (AID 2282966).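 Further: background control endpoint measuring basal TAL promoter reporter mRNA not a specific factor.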 Particulars: HepG2 Attagene cis-factorial TAL promoter reporter; actives raise or lower the signal. In outline: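 Fluorescence of labelled reporter cDNA fragments, resolved by capillary electrophoresis, gave the readout. Human HepG2 liver cells carried transiently transfected cis-element reporter units and were treated for 24 hours; activity was fitted bidirectionally against DMSO.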

Assay [12] is described as follows: ATG_TGFb_CIS: Attagene CIS-FACTORIAL HepG2 Assay for human Transforming Growth Factor (TGF) (AID 2282967). Particulars: HepG2 Attagene CIS TGFb reporter, mRNA transcription; actives raise or lower the signal. An outline of the steps: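 Bidirectional fitting relative to DMSO gave the endpoint. Underlying data: reporter mRNA from HepG2 cells carrying transiently transfected cis-regulated reporter constructs, harvested 24 h after dosing and analyzed by RT-PCR and capillary electrophoresis.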

Assay [13] can be described thus: ATG_VDRE_CIS: Attagene CIS-FACTORIAL HepG2 Assay for human Vitamin D Receptor Element (VDRE) (AID 2282968). Conditions: HepG2 VDRE cis-reporter transcription, actives raise or lower the signal. An outline of the steps: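 Reporter mRNA induction, quantified by capillary electrophoresis of fluorescently labelled RT-PCR products, was read 24 h after dosing HepG2 cells carrying transiently transfected cis-regulated reporter units; gain or loss relative to DMSO.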

Assay [14] concerns the target Estrogen receptor (Homo sapiens) (UniProt P03372). In words: ATG_ERa_TRANS: Attagene TRANS-FACTORIAL HepG2 Assay for human Estrogen Receptor alpha (ERa) (AID 2282970; active means hit-call score of the fitted dose curve at least 0.9, where 1 is the maximum). Conditions: HepG2 Attagene TRANS ERa GAL4 reporter, mRNA. An outline of the steps: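 Human liver HepG2, transient transfection of multiple GAL4-UAS reporter units; TRANS format (exogenous NR-Gal4 chimera). 24 h dosing. Readout: reporter mRNA, RT-PCR, 6-FAM primer extension, HpaI digest, capillary electrophoresis. Positive direction vs DMSO.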

Assay [15] has as its target X-box-binding protein 1 (Homo sapiens) (UniProt P17861). In words: ATG_Xbp1_CIS: Attagene CIS-FACTORIAL HepG2 Assay for human X-box Binding Protein 1 (XBP1) (AID 2282972). Conditions: HepG2 XBP1 cis-element reporter, Attagene multiplex; actives raise or lower the signal. An outline of the steps: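 HepG2 cells transiently transfected with multiple cis-element reporter units report endogenous TF activity; 24 h exposure, then reporter mRNA measured by RT-PCR, 6-FAM labelling, HpaI digestion and capillary electrophoresis. Bidirectional fitting versus DMSO.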

Assay [16] in a line: ATG_M_19_TRANS: Attagene TRANS-FACTORIAL HepG2 Assay for M19 Transcription Factor (Internal Marker) (AID 2282974; active means hit-call score of the fitted dose curve at least 0.9, where 1 is the maximum). Particulars: HepG2 Attagene TRANS-FACTORIAL M19 internal marker reporter. In outline:
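HepG2 transiently transfected with GAL4-UAS multiplex reporter constructs, exposed 24 h; reporter RNA quantified by RT-PCR, 6-FAM labeling, HpaI digestion and capillary electrophoresis; internal background marker fitted upward versus DMSO.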

Assay [17] can be described thus: ATG_Sox_CIS: Attagene CIS-FACTORIAL HepG2 Assay for human SRY-box transcription factor (SOX) (AID 2282960). Conditions: HepG2 Attagene cis-factorial SOX reporter, mRNA; actives raise or lower the signal. An outline of the steps:
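HepG2 cells transiently transfected with multiple cis-regulated reporter units, then dosed for 24 h. Reporter mRNA quantified by RT-PCR, fluorescent labelling, HpaI digestion and capillary electrophoresis; bidirectional fit versus DMSO.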

In assay [18] the target is Nuclear receptor subfamily 1 group I member 3 (Homo sapiens) (UniProt Q14994). In words: ATG_CAR_TRANS: Attagene TRANS-FACTORIAL HepG2 Assay for human Constitutive Androstane Receptor (CAR) (AID 2282969; active means hit-call score of the fitted dose curve at least 0.9, where 1 is the maximum;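 further: activators raise reporter mRNA above DMSO so AC50 marks induction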). Conditions: HepG2 Attagene TRANS-FACTORIAL CAR reporter. In outline:
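Readout is reporter mRNA induction, quantified by fluorescent primer extension and capillary electrophoresis after RT-PCR. Cells were HepG2 transiently carrying chimeric NR-Gal4 constructs with GAL4-UAS reporters, treated for 24 h; activity scored upward from DMSO.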

The target of assay [19] is Steroid hormone receptor ERR1 (Homo sapiens) (UniProt P11474). In words: ATG_ERRa_TRANS: Attagene TRANS-FACTORIAL HepG2 Assay for human Estrogen-Related Receptor alpha (ERRa) (AID 2282971; active means hit-call score of the fitted dose curve at least 0.9, where 1 is the maximum). Conditions: HepG2 Attagene TRANS reporter, ERRa transactivation. An outline of the steps: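 Reporter transcript induction was quantified by RT-PCR and capillary electrophoresis of FAM-labelled, HpaI-cut products after 24 h treatment of HepG2 cells carrying transiently transfected GAL4-UAS reporter units and an exogenous ERRa-Gal4 fusion; activity scored as increase over DMSO.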

The target in assay [20] is Androgen receptor (Homo sapiens) (UniProt P10275). In words: ATG_AR_TRANS: Attagene TRANS-FACTORIAL HepG2 Assay for human Androgen Receptor (AR) (AID 2282973; active means hit-call score of the fitted dose curve at least 0.9, where 1 is the maximum). Particulars: HepG2 Attagene TRANS-FACTORIAL AR reporter transcription. In outline:
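Steps: transfect HepG2 with multiple GAL4-UAS reporter transcription units (TRANS format, exogenous NR-Gal4 protein); dose 24 h; isolate RNA, reverse-transcribe, PCR-amplify, FAM-label, HpaI-digest; resolve by capillary electrophoresis. Positive direction vs DMSO.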

Chain of X-box-binding protein 1 (Homo sapiens) (P17861 whole entry, looked up): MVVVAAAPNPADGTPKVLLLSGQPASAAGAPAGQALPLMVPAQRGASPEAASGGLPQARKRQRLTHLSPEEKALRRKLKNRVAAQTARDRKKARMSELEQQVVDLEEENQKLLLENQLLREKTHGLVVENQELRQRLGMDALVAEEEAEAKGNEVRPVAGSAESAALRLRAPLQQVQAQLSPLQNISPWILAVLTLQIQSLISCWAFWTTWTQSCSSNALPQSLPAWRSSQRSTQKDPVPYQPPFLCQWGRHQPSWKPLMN
Chain of Signal transducer and activator of transcription 3 (Homo sapiens) (P40763 whole entry, looked up): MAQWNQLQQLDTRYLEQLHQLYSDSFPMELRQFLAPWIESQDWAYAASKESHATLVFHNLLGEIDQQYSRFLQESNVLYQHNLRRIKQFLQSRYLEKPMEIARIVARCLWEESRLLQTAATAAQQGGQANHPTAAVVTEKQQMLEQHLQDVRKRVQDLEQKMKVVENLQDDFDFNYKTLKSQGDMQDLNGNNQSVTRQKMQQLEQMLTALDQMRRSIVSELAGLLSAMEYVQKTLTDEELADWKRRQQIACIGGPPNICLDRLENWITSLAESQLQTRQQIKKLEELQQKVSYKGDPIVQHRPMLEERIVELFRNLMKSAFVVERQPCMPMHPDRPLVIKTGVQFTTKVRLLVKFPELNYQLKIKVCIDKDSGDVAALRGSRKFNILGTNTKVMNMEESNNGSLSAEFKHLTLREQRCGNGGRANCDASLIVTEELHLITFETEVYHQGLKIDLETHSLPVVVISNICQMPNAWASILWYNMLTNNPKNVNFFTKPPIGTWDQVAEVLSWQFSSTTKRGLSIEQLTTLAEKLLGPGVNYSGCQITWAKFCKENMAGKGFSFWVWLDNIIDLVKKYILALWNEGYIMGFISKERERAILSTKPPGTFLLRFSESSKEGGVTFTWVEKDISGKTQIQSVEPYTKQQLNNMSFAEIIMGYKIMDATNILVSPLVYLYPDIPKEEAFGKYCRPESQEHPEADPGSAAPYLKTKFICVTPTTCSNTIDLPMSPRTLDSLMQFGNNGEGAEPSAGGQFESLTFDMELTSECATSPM
Chain of Paired box protein Pax-6 (Homo sapiens) (P26367 whole entry, looked up): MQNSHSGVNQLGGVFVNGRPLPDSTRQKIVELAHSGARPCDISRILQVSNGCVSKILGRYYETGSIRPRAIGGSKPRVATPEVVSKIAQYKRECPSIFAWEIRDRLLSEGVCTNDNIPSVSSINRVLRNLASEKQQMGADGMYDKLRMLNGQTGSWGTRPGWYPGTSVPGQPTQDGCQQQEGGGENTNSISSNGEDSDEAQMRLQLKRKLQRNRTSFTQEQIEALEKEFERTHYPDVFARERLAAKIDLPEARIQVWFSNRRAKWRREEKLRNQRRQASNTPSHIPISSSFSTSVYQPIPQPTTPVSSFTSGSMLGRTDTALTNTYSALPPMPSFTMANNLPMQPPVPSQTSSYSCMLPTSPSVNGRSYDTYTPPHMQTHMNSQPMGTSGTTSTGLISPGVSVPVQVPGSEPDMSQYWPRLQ
Chain of Estrogen receptor (Homo sapiens) (P03372 whole entry, looked up, the tested form may be a part): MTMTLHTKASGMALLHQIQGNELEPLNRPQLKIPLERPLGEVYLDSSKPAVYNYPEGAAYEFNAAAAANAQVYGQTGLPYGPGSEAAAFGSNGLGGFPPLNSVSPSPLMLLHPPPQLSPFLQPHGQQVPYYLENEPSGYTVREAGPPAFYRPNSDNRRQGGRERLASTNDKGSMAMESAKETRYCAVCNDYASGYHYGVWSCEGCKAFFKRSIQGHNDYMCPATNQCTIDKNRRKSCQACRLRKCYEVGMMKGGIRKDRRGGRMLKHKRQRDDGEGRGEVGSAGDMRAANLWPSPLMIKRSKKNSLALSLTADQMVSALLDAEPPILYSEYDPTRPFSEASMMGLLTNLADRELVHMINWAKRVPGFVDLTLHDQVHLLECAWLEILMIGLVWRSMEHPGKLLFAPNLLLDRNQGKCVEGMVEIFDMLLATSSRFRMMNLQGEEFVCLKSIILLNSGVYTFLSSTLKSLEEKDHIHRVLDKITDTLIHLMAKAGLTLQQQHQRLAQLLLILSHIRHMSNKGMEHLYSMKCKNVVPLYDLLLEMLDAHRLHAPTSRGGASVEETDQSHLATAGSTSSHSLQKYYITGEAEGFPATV
Chain of Transcription factor Sp1 (Homo sapiens) (P08047 whole entry, looked up): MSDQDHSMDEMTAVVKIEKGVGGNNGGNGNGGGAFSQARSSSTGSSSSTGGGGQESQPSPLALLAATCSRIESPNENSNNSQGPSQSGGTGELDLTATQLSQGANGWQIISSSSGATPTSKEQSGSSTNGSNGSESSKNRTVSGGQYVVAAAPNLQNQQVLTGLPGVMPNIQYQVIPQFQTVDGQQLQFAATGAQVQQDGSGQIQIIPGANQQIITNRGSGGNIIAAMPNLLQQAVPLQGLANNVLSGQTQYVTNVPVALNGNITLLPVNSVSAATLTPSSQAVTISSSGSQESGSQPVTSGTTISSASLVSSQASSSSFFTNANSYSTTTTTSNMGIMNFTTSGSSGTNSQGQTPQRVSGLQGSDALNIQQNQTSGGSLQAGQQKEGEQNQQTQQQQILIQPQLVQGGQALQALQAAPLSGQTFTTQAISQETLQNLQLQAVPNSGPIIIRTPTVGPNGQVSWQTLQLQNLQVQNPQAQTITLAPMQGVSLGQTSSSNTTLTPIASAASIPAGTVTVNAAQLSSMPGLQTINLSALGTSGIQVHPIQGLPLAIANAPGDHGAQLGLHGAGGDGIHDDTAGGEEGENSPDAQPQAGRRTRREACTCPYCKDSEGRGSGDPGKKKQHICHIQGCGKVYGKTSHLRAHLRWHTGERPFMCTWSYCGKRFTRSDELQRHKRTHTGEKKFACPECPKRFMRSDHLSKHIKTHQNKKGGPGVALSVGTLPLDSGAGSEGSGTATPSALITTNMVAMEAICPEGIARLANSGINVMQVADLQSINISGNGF
Chain of Steroid hormone receptor ERR1 (Homo sapiens) (P11474 whole entry, looked up, the tested form may be a part): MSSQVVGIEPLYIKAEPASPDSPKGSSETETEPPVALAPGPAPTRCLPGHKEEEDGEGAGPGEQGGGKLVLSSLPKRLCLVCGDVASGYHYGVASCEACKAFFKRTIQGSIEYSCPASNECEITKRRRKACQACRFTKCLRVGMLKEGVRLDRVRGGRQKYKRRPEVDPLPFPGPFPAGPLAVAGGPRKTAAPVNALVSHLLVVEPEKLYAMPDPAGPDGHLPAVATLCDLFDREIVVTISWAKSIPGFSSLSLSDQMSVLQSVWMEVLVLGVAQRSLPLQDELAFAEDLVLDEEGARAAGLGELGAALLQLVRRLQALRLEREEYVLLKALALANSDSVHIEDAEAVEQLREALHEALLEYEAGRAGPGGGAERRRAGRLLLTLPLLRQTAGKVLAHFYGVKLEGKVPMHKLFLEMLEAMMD
Chain of Androgen receptor (Homo sapiens) (P10275 whole entry, looked up, the tested form may be a part): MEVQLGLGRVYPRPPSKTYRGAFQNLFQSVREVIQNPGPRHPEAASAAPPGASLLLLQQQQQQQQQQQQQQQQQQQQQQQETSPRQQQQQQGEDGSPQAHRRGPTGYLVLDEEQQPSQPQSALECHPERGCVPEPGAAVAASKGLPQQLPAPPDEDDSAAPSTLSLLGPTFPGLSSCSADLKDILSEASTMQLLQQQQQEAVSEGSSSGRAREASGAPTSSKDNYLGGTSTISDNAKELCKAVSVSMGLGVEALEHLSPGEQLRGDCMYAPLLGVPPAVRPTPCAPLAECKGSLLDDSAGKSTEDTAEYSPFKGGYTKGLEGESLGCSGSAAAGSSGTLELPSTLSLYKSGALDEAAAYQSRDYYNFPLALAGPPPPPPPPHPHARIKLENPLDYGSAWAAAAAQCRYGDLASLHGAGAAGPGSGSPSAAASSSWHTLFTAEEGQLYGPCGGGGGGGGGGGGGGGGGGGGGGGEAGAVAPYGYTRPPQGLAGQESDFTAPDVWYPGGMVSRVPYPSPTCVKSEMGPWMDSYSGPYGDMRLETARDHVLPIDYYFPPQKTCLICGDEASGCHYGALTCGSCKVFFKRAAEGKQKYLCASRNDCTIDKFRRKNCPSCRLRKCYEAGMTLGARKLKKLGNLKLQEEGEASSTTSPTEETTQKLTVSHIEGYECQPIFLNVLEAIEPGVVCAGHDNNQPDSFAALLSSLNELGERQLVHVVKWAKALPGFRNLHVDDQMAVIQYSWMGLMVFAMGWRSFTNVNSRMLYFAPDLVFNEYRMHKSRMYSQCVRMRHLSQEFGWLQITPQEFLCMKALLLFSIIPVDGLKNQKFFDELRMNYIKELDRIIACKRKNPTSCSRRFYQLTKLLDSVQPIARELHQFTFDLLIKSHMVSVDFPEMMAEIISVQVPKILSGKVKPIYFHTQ
Chain of Nuclear receptor subfamily 1 group I member 3 (Homo sapiens) (Q14994 whole entry, looked up, the tested form may be a part): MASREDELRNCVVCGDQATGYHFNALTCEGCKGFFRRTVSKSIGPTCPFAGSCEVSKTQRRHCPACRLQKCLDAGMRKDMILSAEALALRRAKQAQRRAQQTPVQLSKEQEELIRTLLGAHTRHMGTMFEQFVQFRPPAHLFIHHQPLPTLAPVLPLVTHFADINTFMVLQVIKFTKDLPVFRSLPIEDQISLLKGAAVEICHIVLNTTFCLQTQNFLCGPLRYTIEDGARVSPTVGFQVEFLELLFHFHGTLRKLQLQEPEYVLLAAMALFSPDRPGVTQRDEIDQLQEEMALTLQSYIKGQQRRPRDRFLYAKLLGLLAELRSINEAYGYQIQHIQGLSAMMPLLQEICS

For `CCCCc1ccccc1`, the outcome in [1], in assay [2], in [3], in [4], in assay [5] and in assay [6] was inactive. Besides, the compound was called inactive in assay [7], in assay [8], in assay [9], in assay [10], in [11] and in [12]. Besides, the result in [13], in assay [14], in assay [15] and in assay [16] was inactive.

With `Cc1ccc(O)cc1C`, the outcome in assay [1], in assay [2], in [3], in assay [5], in [6] and in assay [7] was inactive. Moreover, the result in assay [8], in assay [9], in [10], in assay [11], in [12] and in [15] was inactive. The outcome in [16] was inactive. Besides, the AC50 (usually the midpoint of the concentration-response curve, whichever way the signal moves) in assay [14] is 72.4 µM (active).

For `CCOP(=S)(OCC)SCS(=O)(=O)CC`, the result in assay [1], in assay [2], in assay [4], in assay [17], in assay [6] and in [7] was inactive. Further, the compound was called inactive in [8], in assay [9], in assay [10], in assay [11], in assay [12] and in assay [13]. Besides, the compound was called inactive in assay [18], in assay [14], in [19], in [15], in assay [20] and in assay [16]. For the same compound, the AC50 in assay [3] is 11.3 µM (active).

As to `Cc1ccc(C(=O)Cl)cc1`, the outcome in assay [1], in [2], in assay [3], in assay [4], in [5] and in assay [6] was inactive. Besides, the call in assay [7], in [8], in [9], in assay [10], in [11] and in [12] was inactive. For the same compound, the compound was called inactive in assay [13], in [19], in assay [15] and in assay [16].
